# Results reported in PubChem BioAssay AID1159580 (chemical genetic matrix, 2015).
# About 2,000 (36%) of roughly 5,500 compounds were called active. Inconclusive results (about 18%) are left out. The list shows a part of the results. Values without a mark were called inactive. Rule as the data show it: active = normalized growth mostly below about 0.91 (no sharp cut-off); inconclusive = no clear call, values can overlap the other calls; inactive = mostly above about 0.92.
# Experiment: chemical genetic growth profiling, strain panel (AID 1159580);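 also: tested at 20 µM; growth read once vehicle control cultures reached saturation at 30 °C; 1 = growth at the plate median or of vehicle wells; lower values mean less growth of the strain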
# Details: S. cerevisiae deletion strains, growth OD
# [1] = locus YAR019C, strain CDC15, active compounds read low
# [2] = locus YBL105C, strain PKC1, active compounds read low
# [3] = locus YBR135W, strain CKS1, active compounds read low
# [4] = locus YBR136W, strain MEC1, active compounds read low
# [5] = locus YBR160W, strain CDC28, active compounds read low
# [6] = locus YDL017W, strain CDC7, active compounds read low
# [7] = locus YDL028C, strain MPS1, active compounds read low
# [8] = locus YDL101C, strain DUN1, active compounds read low
# [9] = locus YDL108W, strain KIN28, active compounds read low
# [10] = locus YDL132W, strain cdc53, active compounds read low
# [11] = locus YDL214C, strain PRR2, active compounds read low
# [12] = locus YDR052C, strain DBF4, active compounds read low
# [13] = locus YDR054C, strain cdc34, active compounds read low
# [14] = locus YDR226W, strain ADK1, active compounds read low
# [15] = locus YDR477W, strain SNF1, active compounds read low
# [16] = locus YER123W, strain YCK3, active compounds read low
# [17] = locus YER133W, strain GLC7, active compounds read low
# [18] = locus YFL009W, strain cdc4, active compounds read low
# [19] = locus YFL029C, strain CAK1, active compounds read low
# [20] = locus YFR003C, strain YPI1, active compounds read low
# [21] = locus YFR019W, strain FAB1, active compounds read low
# [22] = locus YFR028C, strain CDC14, active compounds read low
# [23] = locus YGR040W, strain KSS1, active compounds read low
# [24] = locus YGR052W, strain FMP48, active compounds read low
# [25] = locus YGR092W, strain DBF2, active compounds read low
# [26] = locus YHR030C, strain SLT2, active compounds read low
# [27] = locus YHR079C, strain IRE1, active compounds read low
# [28] = locus YHR082C, strain KSP1, active compounds read low
# [29] = locus YHR205W, strain SCH9, active compounds read low
# [30] = locus YIL147C, strain SLN1, active compounds read low
# [31] = locus YJL095W, strain BCK1, active compounds read low
# [32] = locus YJL128C, strain PBS2, active compounds read low
# [33] = locus YJL157C, strain FAR1, active compounds read low
# [34] = locus YJR016C, strain ILV3, active compounds read low
# [35] = locus YJR066W, strain TOR1 (second series), active compounds read low
# [36] = locus YJR066W, strain TOR1, active compounds read low
# [37] = locus YKL048C, strain ELM1, active compounds read low
# [38] = locus YKL067W, strain YNK1, active compounds read low
# [39] = locus YKL101W, strain HSL1, active compounds read low
# [40] = locus YKL193C, strain SDS22, active compounds read low
# [41] = locus YKL203C, strain TOR2, active compounds read low
# [42] = locus YLR113W, strain HOG1, active compounds read low
# [43] = locus YLR133W, strain CKI1, active compounds read low
# [44] = locus YLR403W, strain SFP1, active compounds read low
# [45] = locus YML070W, strain DAK1, active compounds read low
# [46] = locus YMR001C, strain CDC5, active compounds read low
# [47] = locus YMR205C, strain PFK2 (second series), active compounds read low
# [48] = locus YMR277W, strain FCP1, active compounds read low
# [49] = locus YNL006W, strain LST8, active compounds read low
# [50] = locus YNL020C, strain ARK1, active compounds read low
# [51] = locus YNL161W, strain CBK1, active compounds read low
# [52] = locus YNL183C, strain NPR1, active compounds read low
# [53] = locus YNL207W, strain RIO2, active compounds read low
# [54] = locus YNL222W, strain SSU72, active compounds read low
# [55] = locus YNL307C, strain MCK1 (second series), active compounds read low
# [56] = locus YOL078W, strain AVO1, active compounds read low
# [57] = locus YOL136C, strain PFK27, active compounds read low
# [58] = locus YOR061W, strain CKA2, active compounds read low
# [59] = locus YOR119C, strain RIO1, active compounds read low
# [60] = locus YOR231W, strain MKK1, active compounds read low
# [61] = locus YOR329C, strain SCD5, active compounds read low
# [62] = locus YPL031C, strain PHO85, active compounds read low
# [63] = locus YPL153C, strain RAD53, active compounds read low
# [64] = locus YPL204W, strain HRR25, active compounds read low
# [65] = locus YPL209C, strain IPL1, active compounds read low
# [66] = locus YPL256C, strain CLN2, active compounds read low
# [67] = locus YPR025C, strain CCL1, active compounds read low
# [68] = locus YPR106W, strain ISR1, active compounds read low
# [69] = locus YPR111W, strain DBF20, active compounds read low
# [70] = strain NNK1, active compounds read low
# [71] = strain TSCII, active compounds read low
smiles,measurement,setting,value
CC1(C)C=Cc2cc(/C(N)=N\OC(=O)Nc3cccc(C(F)(F)F)c3)ccc2O1,normalized growth,[1],0.981
same,normalized growth,[2],0.982
same,normalized growth,[3],0.969
same,normalized growth,[4],0.972
same,normalized growth,[5],0.977
same,normalized growth,[6],0.987
same,normalized growth,[7],0.977
same,normalized growth,[8],0.988
same,normalized growth,[9],0.977
same,normalized growth,[10],0.977
same,normalized growth,[11],0.947
same,normalized growth,[12],0.989
same,normalized growth,[13],0.97
same,normalized growth,[14],0.976
same,normalized growth,[15],0.967
same,normalized growth,[16],0.866
same,normalized growth,[17],0.947
same,normalized growth,[18],0.976
same,normalized growth,[19],0.982
same,normalized growth,[20],0.984
same,normalized growth,[21],0.883
same,normalized growth,[22],0.978
same,normalized growth,[23],0.968
same,normalized growth,[24],0.99
same,normalized growth,[25],0.854
same,normalized growth,[26],0.426 (active)
same,normalized growth,[27],0.825
same,normalized growth,[28],0.917
same,normalized growth,[29],0.912
same,normalized growth,[30],0.98
same,normalized growth,[31],0.726
same,normalized growth,[32],0.967
same,normalized growth,[33],0.96
same,normalized growth,[34],0.975
same,normalized growth,[35],0.832
same,normalized growth,[36],0.827
same,normalized growth,[37],0.934
same,normalized growth,[38],0.933
same,normalized growth,[39],0.934
same,normalized growth,[40],0.979
same,normalized growth,[41],0.991
same,normalized growth,[42],0.832 (active)
same,normalized growth,[43],0.937
same,normalized growth,[44],0.949
same,normalized growth,[45],0.887
same,normalized growth,[46],0.98
same,normalized growth,[47],0.93
same,normalized growth,[48],0.987
same,normalized growth,[49],0.985
same,normalized growth,[50],0.924
same,normalized growth,[51],0.984
same,normalized growth,[52],0.801
same,normalized growth,[53],0.984
same,normalized growth,[54],0.981
same,normalized growth,[55],0.931
same,normalized growth,[56],0.976
same,normalized growth,[57],0.903
same,normalized growth,[58],0.945
same,normalized growth,[59],1.04
same,normalized growth,[60],0.823
same,normalized growth,[61],0.988
same,normalized growth,[62],0.935
same,normalized growth,[63],0.871
same,normalized growth,[64],0.903
same,normalized growth,[65],0.98
same,normalized growth,[66],0.831 (active)
same,normalized growth,[67],0.978
same,normalized growth,[68],0.981
same,normalized growth,[69],0.963
same,normalized growth,[70],0.993
same,normalized growth,[71],0.979
O=C(Nc1ccc(OC(F)(F)F)cc1)Nc1cccc(C(=O)O)c1,normalized growth,"locus YAL013W, strain DEP1, active compounds read low",1.01
same,normalized growth,"locus YBR229C, strain ROT2, active compounds read low",0.999
same,normalized growth,"locus YCL061C, strain MRC1, active compounds read low",1.01
same,normalized growth,[8],1.01
same,normalized growth,"locus YDL134C, strain PPH21, active compounds read low",1.04
same,normalized growth,"locus YDR150W, strain NUM1, active compounds read low",0.947
same,normalized growth,"locus YEL061C, strain CIN8, active compounds read low",1.02
same,normalized growth,"locus YGR078C, strain PAC10, active compounds read low",1
same,normalized growth,[26],1.02
same,normalized growth,"locus YHR087W, strain rtc3, active compounds read low",1.02
same,normalized growth,"locus YJL187C, strain SWE1, active compounds read low",1.01
same,normalized growth,"locus YJR043C, strain POL32, active compounds read low",0.974
same,normalized growth,"locus YJR075W, strain HOC1, active compounds read low",1.01
same,normalized growth,"locus YLR039C, strain RIC1, active compounds read low",0.995
same,normalized growth,"locus YLR058C, strain SHM2 (second series), active compounds read low",1.01
same,normalized growth,"locus YLR085C, strain ARP6, active compounds read low",1.07
same,normalized growth,"locus YLR262C, strain YPT6, active compounds read low",0.981
same,normalized growth,"locus YML094W, strain GIM5, active compounds read low",1.02
same,normalized growth,"locus YMR219W, strain ESC1, active compounds read low",1
same,normalized growth,"locus YMR263W, strain SAP30, active compounds read low",1.02
same,normalized growth,"locus YMR307W, strain GAS1, active compounds read low",1.08
same,normalized growth,"locus YNL153C, strain GIM3, active compounds read low",0.988
same,normalized growth,"locus YNL298W, strain CLA4 (second series), active compounds read low",1
same,normalized growth,"locus YNL322C, strain KRE1, active compounds read low",0.999
same,normalized growth,"locus YNR030W, strain Alg12, active compounds read low",1.04
same,normalized growth,"locus YPL055C, strain LGE1, active compounds read low",0.999
same,normalized growth,"locus YPL241C, strain CIN2, active compounds read low",1.03
same,normalized growth,"locus YPR135W, strain CTF4, active compounds read low",0.996
N/C(=N/OC(=O)Nc1cccc(C(F)(F)F)c1)c1ccc(OC(F)(F)F)cc1,normalized growth,[1],0.983
same,normalized growth,[2],1
same,normalized growth,[3],0.979
same,normalized growth,[4],0.985
same,normalized growth,[5],0.969
same,normalized growth,[6],0.995
same,normalized growth,[7],0.972
same,normalized growth,[8],0.989
same,normalized growth,[9],0.975
same,normalized growth,[10],0.979
same,normalized growth,[11],0.895
same,normalized growth,[12],0.998
same,normalized growth,[13],0.971
same,normalized growth,[14],0.971
same,normalized growth,[15],0.822
same,normalized growth,[16],0.524 (active)
same,normalized growth,[17],0.893
same,normalized growth,[18],0.953
same,normalized growth,[19],0.981
same,normalized growth,[20],0.994
same,normalized growth,[21],0.745 (active)
same,normalized growth,[22],0.976
same,normalized growth,[23],0.837
same,normalized growth,[24],0.551 (active)
same,normalized growth,[25],0.616
same,normalized growth,[26],0.21 (active)
same,normalized growth,[27],0.306 (active)
same,normalized growth,[28],0.496 (active)
same,normalized growth,[29],0.882
same,normalized growth,[30],0.988
same,normalized growth,[31],0.287 (active)
same,normalized growth,[32],0.93
same,normalized growth,[33],0.905
same,normalized growth,[34],0.988
same,normalized growth,[35],0.731
same,normalized growth,[36],0.555
same,normalized growth,[37],0.874
same,normalized growth,[38],0.883
same,normalized growth,[39],0.743
same,normalized growth,[40],0.985
same,normalized growth,[41],0.895
same,normalized growth,[42],0.361 (active)
same,normalized growth,[43],0.887
same,normalized growth,[44],0.914
same,normalized growth,[45],0.716
same,normalized growth,[46],0.983
same,normalized growth,[47],0.906
same,normalized growth,[48],0.97
same,normalized growth,[49],0.977
same,normalized growth,[50],0.794
same,normalized growth,[51],0.996
same,normalized growth,[52],0.53 (active)
same,normalized growth,[53],0.995
same,normalized growth,[54],0.973
same,normalized growth,[55],0.814
same,normalized growth,[56],0.983
same,normalized growth,[57],0.821
same,normalized growth,[58],0.883
same,normalized growth,[59],0.869
same,normalized growth,[60],0.269 (active)
same,normalized growth,[61],0.993
same,normalized growth,[62],0.749
same,normalized growth,[63],0.485 (active)
same,normalized growth,[64],0.684
same,normalized growth,[65],0.992
same,normalized growth,[66],0.456 (active)
same,normalized growth,[67],0.99
same,normalized growth,[68],0.976
same,normalized growth,[69],0.946
same,normalized growth,[70],0.98
same,normalized growth,[71],0.986
